# High-throughput results deposited in PubChem by National Center for Advancing Translational Sciences (NCATS).
# Shown are actives, neighbours in structure and some others; about 1.7% of the full set was active somewhere.
# Casp7 inh = blocks human caspase-7 allosterically or competitively; P55210; recombinant caspase-7, Ac-DEVD-AFC fluorescence rate; Potency, µM (series often up to 57.5 µM), inactives show at the highest dose activity change, negative = inhibition, most hits filed as inhibitors; 75,000 compounds, 0.02% hits; AID 889; active = well fitted inhibition curve with a large enough effect in the main read-out, with a control signal flat, not every such curve was filed as active; inconclusive = small, poorly fitted or top-dose-only effect, or a change in a side signal; note: % of control where 0% means no effect
# ALOX15B inhib = blocks human 15-lipoxygenase 2 activity | O15296 | purified 15hLO-2, xylenol orange hydroperoxide absorbance | Potency, µM (top dose mostly 57.1 µM), for inactives: at the highest dose activity change, negative = inhibition, usual class: inhibitors | 110,000 compounds, 0.56% hits | AID 881; note: % is set by controls: 0 for no effect and ±100 for the full control effect; nearly all actives have a fitted effect of over 60% in size
#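 Read-out: hydroperoxide product oxidises ferrous iron, measured as xylenol orange complex via the 573-to-405 nm absorbance ratio after 30 min. Reaction: 50 nM enzyme, 15 min compound preincubation, 45 uM arachidonic acid, 90 min RT, Hepes pH 7.5 with Triton X-100.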
# ERK AVP inh = blocks ERK signaling stimulated by vasopressin; HEK293-V1b, vasopressin-stimulated pERK AlphaScreen; Potency, µM (top dose mostly 57.5 µM), without a hit: top-dose activity, negative = inhibition, actives largely listed as inhibitors; 72,000 compounds, 0.99% hits; AID 995; note: % is set by controls: 0 for no effect and ±100 for the full control effect; nearly all actives have a fitted effect of over 55% in size
#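 qHTS, compounds titrated on V1b-expressing HEK293 cells. Preincubation 30 min at 37C, vasopressin 25 nM for 5 min, lysis 10 min, bead incubation 5 hr at room temperature.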
# Caspase-1 inhib = caspase-1 (human) inhibition, allosteric or competitive; Potency, µM (top dose mostly 57.5 µM), inactives show top-dose activity change, negative = inhibition, usual class: inhibitors; Caspase-1 enzyme, Ac-WEHD-AFC fluorogenic rate; 75,000 compounds, 0.03% hits;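 note: plate controls were vehicle for no effect and no substrate for full effect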
# 15-hLO inh = inhibitors of human 15-lipoxygenase (ALOX15). P16050. purified 15hLO-1, xylenol orange hydroperoxide absorbance. Potency, µM (highest dose often 57.1 µM), without a hit: at the highest dose activity change, negative = inhibition, most hits filed as inhibitors. 74,000 compounds, 1.4% hits; note: % is set by controls: 0 for no effect and ±100 for the full control effect; nearly all actives have a fitted effect of over 55% in size
#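 Hydroperoxide formed from arachidonic acid (50 uM) by purified human 15hLO-1 (40 nM) oxidizes ferrous iron, and the ferric-xylenol orange complex is read at 573 versus 405 nm. Compounds were preincubated 15 min; reaction ran 6 min at room temperature.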
# * marks the source's active call; other numbers are inactive results; ? = inconclusive; . = no result given; ! = not confirmed by another sample; [ ] = another dose, or the depositor's remark. Unless noted, calls come from the whole dose curve; as a rule, active = well fitted curve in the direction sought with a large enough effect; inconclusive = small, poorly fitted or top-dose-only effect, or another doubt; inactive = no such curve, though single readings can be large; an effect the other way counts as inactive or inconclusive. Potency is the fitted concentration of half-maximal effect.
SMILES,Casp7 inh,ALOX15B inhib,ERK AVP inh,Caspase-1 inhib,15-hLO inh
O=C(c1ccco1)[C@@H]1[C@@H]2C(=O)N(c3ccc(Br)cc3)C(=O)[C@@H]2C2c3ccccc3C=CN21 (stereo partly specified),?,?,-14%,.,-8%
Clc1ccccc1-c1cc(NCc2ccccc2)ncn1,-8%,-12%,25µM*,-5%,?
O=C(O)c1cc(O)c2c(c1)C(=O)c1cccc(O)c1C2=O,?,?,-27%,?,13µM*!
CCOc1cccc(C(=O)Nc2cccc(-c3nc4ncccc4o3)c2C)c1,0%,2%,13µM*,-2%,0%
CCC(=O)CC(NC(=O)OC)c1ccccc1 (stereo unspecified),1%[11.5 µM],.,19%[11.5 µM],-4%[11.5 µM],8%[11.4 µM]
Cc1cc(-c2ccc(N=Nc3ccc4c(S(=O)(=O)O)cc(S(=O)(=O)O)c(N)c4c3O)c(C)c2)ccc1N=Nc1ccc2c(S(=O)(=O)O)cc(S(=O)(=O)O)c(N)c2c1O,-10%,20µM*,25µM*,-9%,?
COC(=O)C/C=C\[C@@H](C)[C@@H](/C=N\O[C@@H](C)CN1CCCCc2nc(C)c(C)cc21)NS(=O)(=O)c1ccc(C)cc1,0%[11.5 µM],.,7%[11.5 µM],0%[11.5 µM],18%[11.4 µM]
Cc1cc2nnc(SC3CCOC3=O)n2c2ccccc12 (stereo unspecified),-1%,2%,16µM*,3%,-10%
N#C[C@@H]1[C@@H]2C(=O)N(c3ccc4c(c3)OCCO4)C(=O)[C@@H]2C2c3ccccc3C=CN21 (stereo partly specified),?,.,-20%,32µM*,?
CCN1C(=O)CC(N2CCN(c3ccc(C(=O)c4ccccc4)cc3)CC2)C1=O (stereo unspecified),-1%,-5%,16µM*,-2%,-20%
Nc1ccc(N=Nc2ccc(-c3ccc(O)cc3)cc2)c2ccc(S(=O)(=O)O)cc12,-5%[11.5 µM],2.5µM*,-10%[11.5 µM],0%[11.5 µM],-28%[11.4 µM]
S=C(NC1CCCCC1)NC1CCCCC1,-3%,-13%,21%,-4%,-17%
COc1ccc(OC2C=CC(c3ccccc3)OC2CO)cc1 (stereo unspecified),-1%[11.5 µM],.,-1%[11.5 µM],-5%[11.5 µM],3%[11.4 µM]
COC(=O)N1CCC2(CCN(Cc3ccc(C#N)cc3)CC2)CC1,2%,1%,2%,-3%,-22%
COc1ccc(/C=C/C(=O)c2cc(O)ccc2O)cc1,-2%,?,?,0%,20µM*
CN1CCN(c2ncc3nc(-c4ccccc4)c(=O)n(C)c3n2)CC1,?,-4%,0%,.,-2%
CCCC[C@H]1C[C@@H]1[C@@H]1N(C(C)=O)[C@H](c2cccc(OC)c2)CC12CC2,-3%,13%,0%,-3%,.
COc1ccc2c(c1OC)C(=O)OC2[C@H]1c2c(cc3c(c2OC)OCO3)CCN1C (stereo partly specified),2%[25.7 µM],4%[25.6 µM],13%[25.7 µM],-10%[25.7 µM],7%[25.6 µM]
CCNc1ncc2nc(-c3cn(C)c4ccccc34)c(=O)n(Cc3cccc(OC)c3)c2n1,?,-4%,14%,.,5%
CO[C@H]1COC(=O)[C@H](C)NC(=O)[C@@H](C)COC(=O)[C@H]2CCCN2C(=O)C/C=C\[C@H]1C,0%[11.5 µM],.,8%[11.5 µM],-1%[11.5 µM],21%[11.4 µM]
O=C(O)CCC(C(=O)O)n1c(O)c(C2=c3ccccc3=NC2=O)sc1=S (stereo unspecified),0%,?,?,-3%,10µM*
COc1ccc(CCNc2ncnc3c2oc2ccccc23)cc1OC,0%,14%,32µM*,-1%,8%
N#C/C(=C\c1ccc(O)c(O)c1)C(=O)c1ccc(O)c(O)c1,3%,-29%,?,5%,4µM*
CCOc1ccccc1N1CSC2=C(C#N)C(c3c(OC)ccc4ccccc34)CC(=O)N2C1 (stereo unspecified),-10%,10µM*,-15%,-4%,?
O=C(O)CNc1ccc(C(=O)O)cc1,0%[11.5 µM],-4%[11.4 µM],5%[11.5 µM],-2%[11.5 µM],2%[11.4 µM]
SMILES,Casp7 inh,ALOX15B inhib,ERK AVP inh,Caspase-1 inhib,15-hLO inh
CCc1cc(C(=O)COc2ccccc2F)c(O)cc1O,-2%,5%,?,-2%,13µM*
COc1cccc([C@@H]2Oc3ccc(OC)cc3/C(=N/O[C@@H](C)CN3CCCc4nc(C)c(C)cc43)[C@@H]2O)c1,-6%[11.5 µM],.,-1%[11.5 µM],-5%[11.5 µM],-7%[11.4 µM]
O=S(=O)(O)c1ccc(N=Nc2ccc3c(S(=O)(=O)O)cccc3c2O)c2ccccc12,-3%[11.5 µM],-3%[11.4 µM],-21%[11.5 µM],-1%[11.5 µM],-12%[11.4 µM]
COc1cc2c(cc1OC)C(c1ccc(N)cc1)=NNC(=O)C2,0%,11%,?,-1%,-24%[25.6 µM]
Fc1ccc(Nc2ccnc(-c3ccc4c(c3)OCO4)n2)cc1,-2%,15%,?,-3%,?
COC(=O)CSc1nsc(SCC(=O)OC)c1C#N,1%,-4%,16µM*,-1%,-3%
CN1C(=O)C(Cc2c[nH]c3ccccc23)NC1=S (stereo unspecified),-1%,23%,-16%,-2%,-12%
COc1ccc2nc3c(cc2c1)Cc1ccccc1-3,-7%,-8%,32µM*,-4%,.
Oc1cccc(C=NCc2ccccc2)c1O,-20%,?,.,-9%,5µM*
CC[C@@H]1CC(=O)N(SC[C@H](N)C(=O)O)C1=O,0%[11.5 µM],2%[11.4 µM],-9%[11.5 µM],-2%[11.5 µM],6%[11.4 µM]
O=C(CS(=O)(=O)Cc1ccccc1)Nc1nc2ccccc2s1,-2%,-3%,25µM*,2%,-9%
C/C=C(/C)C#N,0%,-7%,-4%,-3%,3%
COC(=O)c1ccc(C(/C=C/[C@@H](C)C(=O)NCCc2c[nH]c3ccccc23)NC(=O)OCc2ccccc2)cc1 (stereo partly specified),-3%,-10%,-17%,-2%,-14%
O=C(c1ccco1)N1CCC2(CCCN(C(c3ccccc3)c3ccccc3)C2)CC1,-4%,-9%,-22%,-2%,-11%
Clc1ccccc1C(c1ccccc1)(c1ccccc1)n1ccnc1,-5%,34%,25µM*!,-2%,-24%
C=C[C@](C)(O)CCC=C(C)C,0%,7%,4%,1%,?
N#Cc1cc2c(nc1SCc1cccnc1)CCCC2,3%,?,0%,1%,16µM*
CC(=O)Nc1nc(C)nc(-c2ccccc2OC(C)=O)n1,-9%,0%,-10%,-9%,5%
COCCNc1ncncc1-c1ccccc1OC,-2%,7%,6%,-3%,-7%
Cn1cccc1/C=N/n1c(-c2ccc(C(C)(C)C)cc2)n[nH]c1=S,.,10µM*,.,.,.
COc1ccc2c(c1)-c1nc(NC(=O)c3ccco3)sc1CC2,-8%,.,?,-4%,0%
O=C(NCCc1ccc(Cl)cc1)C1CCN(C(=O)c2sccc2-n2cccc2)CC1,-5%,1%,16µM*,-2%,-15%
Oc1ccc(/C=C\c2cc(O)cc(O)c2)cc1,-8%,-14%,-11%,-2%,?
COc1ccccc1OCC(=O)N1CCN(c2ccccc2OC)CC1,1%,7%,.,-3%,-1%
O=C(c1cccc(F)c1)N1CCC2(CCN(Cc3cc(C(F)(F)F)cc(C(F)(F)F)c3)CC2)CC1,-3%,34%,-6%,-2%,-8%
